The whole screen tested about 320,000 compounds, of which about 1,300 (0.41%) were called active. Shown is part of a subset that was picked to be rich in actives. Values without a mark were called inactive.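 How the source made its calls: active means percent inhibition above the average of all tested compounds plus 3 SD, set per screening campaign (cut at about 16% in these data); inactive means the rest.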

Chain of Insulin-degrading enzyme (Homo sapiens) (P14735 whole entry, looked up): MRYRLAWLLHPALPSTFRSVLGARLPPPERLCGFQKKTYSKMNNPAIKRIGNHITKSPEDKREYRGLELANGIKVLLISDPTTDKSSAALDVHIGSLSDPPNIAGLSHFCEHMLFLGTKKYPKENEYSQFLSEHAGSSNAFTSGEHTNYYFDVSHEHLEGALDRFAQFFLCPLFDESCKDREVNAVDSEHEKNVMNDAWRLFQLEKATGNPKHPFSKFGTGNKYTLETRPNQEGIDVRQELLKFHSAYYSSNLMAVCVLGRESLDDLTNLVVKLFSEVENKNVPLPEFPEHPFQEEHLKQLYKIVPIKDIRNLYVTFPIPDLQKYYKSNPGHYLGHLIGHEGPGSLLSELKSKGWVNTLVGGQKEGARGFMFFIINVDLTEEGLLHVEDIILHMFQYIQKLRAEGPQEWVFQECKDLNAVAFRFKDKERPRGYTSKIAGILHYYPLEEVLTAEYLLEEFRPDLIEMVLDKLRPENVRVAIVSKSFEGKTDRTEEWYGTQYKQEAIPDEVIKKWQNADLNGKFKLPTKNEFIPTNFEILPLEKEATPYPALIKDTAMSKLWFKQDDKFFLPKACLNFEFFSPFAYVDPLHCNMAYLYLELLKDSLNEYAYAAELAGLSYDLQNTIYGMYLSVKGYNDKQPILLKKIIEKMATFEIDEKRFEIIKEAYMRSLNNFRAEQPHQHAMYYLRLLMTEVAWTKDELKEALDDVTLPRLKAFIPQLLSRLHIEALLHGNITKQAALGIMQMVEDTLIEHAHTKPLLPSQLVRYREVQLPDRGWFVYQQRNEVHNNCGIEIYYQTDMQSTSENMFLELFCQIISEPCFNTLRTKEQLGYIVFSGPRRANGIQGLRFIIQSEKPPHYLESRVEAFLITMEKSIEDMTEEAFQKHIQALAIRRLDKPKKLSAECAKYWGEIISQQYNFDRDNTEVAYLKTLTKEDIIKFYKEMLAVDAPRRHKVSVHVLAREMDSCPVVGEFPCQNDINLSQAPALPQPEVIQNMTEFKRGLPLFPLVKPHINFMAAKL

This assay concerns the target Insulin-degrading enzyme (Homo sapiens) (UniProt P14735). Put plainly: human IDE inhibitors in live cells, primary screen, fluorescence polarization, HEK cells, FAbetaB substrate (AID 434962).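 Further: IDE supplied by intact live HEK cells; FP after avidin binding of uncleaved biotin substrate so inhibition keeps polarization high; 0% = DMSO wells and 100% = 60 µM reference IDE inhibitor Ii1.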 To be noted: FAbetaB cleavage, at 5.59 µM, active compounds read high.
For `O=C(Nc1ccnn1C1CCN(C/C=C/c2ccc(F)cc2)CC1)C1CCCC1`, the inhibition is -2.53%.

Regarding `Cc1ccccc1NC(=O)Cc1nc(COC(=O)c2ccc(C(F)(F)F)cc2)cs1`, the inhibition was 7.39%.

With `O=C(C1=C[C@H](c2coc3ccccc3c2=O)C[C@H](OCc2ccc(CO)cc2)O1)N1CCN(Cc2ccccc2)CC1`, the inhibition was 18.4% (active).

As for `CC(C)COc1ccc(C(=O)NNC(=O)CCC(=O)c2cccs2)cc1`, the inhibition was -2.82%.

Consider `Cc1ccc(CSCC(=O)N(C)CC(=O)Nc2cccc(F)c2)cc1`, for which the inhibition was 5.39%.

In the case of `O=C(OCC(=O)N1CCCCC1)c1ccc(OC(F)(F)F)cc1`, the inhibition is 7.21%.

Take `Cc1cc(OCCCC(=O)NCCN2C(=O)S/C(=C\c3cccnc3)C2=O)ccc1Cl`: the inhibition is 3.84%.

Consider `Cc1cccc2sc(N(CCCN(C)C)C(=O)CCS(=O)(=O)c3ccccc3)nc12`, for which the inhibition was 1.58%.

With `CCN(CC)C(=O)CSC(Nc1cccc(F)c1)=C(C#N)C#N`, the inhibition was 31.4% (active).

`Cc1c(NC(=O)C(C)OC(=O)c2cc3c4ccccc4n(C)c3s2)c(=O)n(-c2ccccc2)n1C` (stereo unspecified): the inhibition is -0.34%.

Regarding `N#Cc1c(N2CCCCC2)nc(N)c2c(N)nc(SCC(=O)O)cc12`, the inhibition is 7.07%.

Consider `Nc1c(C(=O)c2cccs2)sc2nsc(SCCN3CCCCC3)c12`, for which the inhibition was 23% (active).

As for `NS(=O)(=O)c1cccc(NC(=O)CC23CC4CC(CC(Br)(C4)C2)C3)c1`, the inhibition was 2%.

Regarding `CC(C)NC(=O)CSc1nnc(COc2ccccc2Cl)o1`, the inhibition is -2.04%.

`CCCCOC(=O)c1ccc(NC(c2ccc(C)cc2)P(=O)(OC)OC)cc1` (stereo unspecified): the inhibition is 7.2%.

As for `Brc1ccc(C2=CC(c3ccco3)n3ncnc3N2)cc1` (stereo unspecified), the inhibition is 5.82%.

On to `C=CCn1c(SCCOc2ccc(OC)cc2)nnc1C(NC(=O)c1ccc(OC)cc1)C(C)C` (stereo unspecified), for which the inhibition was 0.39%.

As to `Cc1cccc(N2CCN(C(=O)c3cccc(N4C(=O)C5C6C=CC(C6)C5C4=O)c3)CC2)c1C` (stereo unspecified), the inhibition is 44.4% (active).

Turning to `Cc1cccn2c(=O)c(/C=C(\C#N)C(N)=O)c(N3CCCCCC3)nc12`, the inhibition was 15.9%.

For `O=C(/C=C/c1ccc(OCc2c(F)cccc2Cl)cc1)N1CCOCC1`, the inhibition was 21.1% (active).

On to `NC(=O)c1cc2ccccc2o/c1=N/NC(=O)c1cccc(F)c1`, for which the inhibition was 7.74%.

Regarding `O=C(COC(=O)CCOc1ccccc1)Nc1cc(S(=O)(=O)N2CCCCC2)ccc1Cl`, the inhibition is 5.23%.

Turning to `N#CCc1ccc(OC(=O)c2cccnc2)cc1`, the inhibition was -4.29%.

`Cc1cc(N2C(=O)C(O)=C(C(=O)c3ccc(C)o3)C2c2ccc(OCc3ccccc3)cc2)no1` (stereo unspecified): the inhibition was -9.32%.

For `O=Cc1c(Nc2ccccc2Cl)nc2ccccn2c1=O`, the inhibition is -3.69%.

For the compound `CN(C)c1ccc(/C=C2\NC(=S)N(Cc3ccccc3)C2=O)cc1`, the inhibition is 99.8% (active).

Values taken from PubChem BioAssay AID434962 (The Scripps Research Institute Molecular Screening Center, 2010).
